This note sets out measurements from ChEMBL document CHEMBL3988442, “University of Dundee, Small-Polar-MMV Screening Library” (2021).

Parameters in all cases: scale not given: direction of the effect not stated beside the values
For experiment [1], the target named is Protein translocase subunit SecA (Escherichia coli (strain K12)) (UniProt P10408). Briefly: Assay to Identify E. coli SecA ATPase Inhibitors. The experiment is classed as functional. As to conditions: 30 µM.
The target of experiment [2] is T1, Ubiquitin-activating enzyme e1, putative (Leishmania donovani (strain BPK282A1)) (UniProt E9BSI1).
T1 sequence (whole entry): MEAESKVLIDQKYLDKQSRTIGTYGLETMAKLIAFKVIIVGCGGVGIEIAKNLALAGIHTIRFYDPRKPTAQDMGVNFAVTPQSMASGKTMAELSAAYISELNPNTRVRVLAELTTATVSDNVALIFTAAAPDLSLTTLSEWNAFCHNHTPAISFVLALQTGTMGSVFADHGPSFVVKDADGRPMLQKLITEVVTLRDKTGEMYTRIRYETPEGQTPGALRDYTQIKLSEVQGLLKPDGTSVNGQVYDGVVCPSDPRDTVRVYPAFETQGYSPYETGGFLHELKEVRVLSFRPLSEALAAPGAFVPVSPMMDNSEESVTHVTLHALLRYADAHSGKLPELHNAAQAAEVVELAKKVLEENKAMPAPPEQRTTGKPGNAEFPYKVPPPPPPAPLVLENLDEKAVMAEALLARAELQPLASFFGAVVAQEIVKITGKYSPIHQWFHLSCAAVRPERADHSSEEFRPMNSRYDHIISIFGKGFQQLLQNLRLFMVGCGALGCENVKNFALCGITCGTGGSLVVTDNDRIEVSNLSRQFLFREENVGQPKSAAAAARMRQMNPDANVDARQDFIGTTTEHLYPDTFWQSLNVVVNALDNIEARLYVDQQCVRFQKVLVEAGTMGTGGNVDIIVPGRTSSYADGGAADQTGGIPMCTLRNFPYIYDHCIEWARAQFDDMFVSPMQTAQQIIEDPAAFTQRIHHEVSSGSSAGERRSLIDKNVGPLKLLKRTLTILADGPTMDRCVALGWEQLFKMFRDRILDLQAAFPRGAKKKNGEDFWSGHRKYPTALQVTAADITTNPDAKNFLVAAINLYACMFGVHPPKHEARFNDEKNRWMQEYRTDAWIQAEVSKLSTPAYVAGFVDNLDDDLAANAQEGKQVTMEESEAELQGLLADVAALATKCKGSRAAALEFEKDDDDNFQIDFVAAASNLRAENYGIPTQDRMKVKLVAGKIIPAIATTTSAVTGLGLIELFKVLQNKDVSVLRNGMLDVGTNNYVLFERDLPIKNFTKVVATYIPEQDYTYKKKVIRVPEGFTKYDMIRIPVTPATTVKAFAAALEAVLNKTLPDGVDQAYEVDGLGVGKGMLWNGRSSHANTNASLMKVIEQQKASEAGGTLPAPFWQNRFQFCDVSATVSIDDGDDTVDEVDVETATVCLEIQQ
Put plainly: Leishmania donovani Ubiquitin Activating Enzyme (LdE1). As to conditions: 30 µM. The class given is functional.

For experiment [3], the target named is AMP-activated protein kinase, AMPK (Homo sapiens) (UniProt P54646+O43741+P54619+Q9UGJ0+Q9Y478+Q13131+Q9UGI9). Briefly: AMP-dependent Kinase enzyme assay. An in vitro enzyme assay that detects ADP turnover that is directly proportional to AMPK activity. This uses naive AMPK that is activated during the assay with MK-8722. The class given is functional. As to conditions: 30 µM.

In experiment [4] the target is Sialic acid-binding Ig-like lectin 9 (Homo sapiens) (UniProt Q9Y336). Briefly: Hs-Siglec9 ALPHAscreen SOP 20170721. As to conditions: 10 µM. For orientation: Alpha assays give light when donor and acceptor beads are brought close together.
Sialic acid-binding Ig-like lectin 9 (Homo sapiens), sequence (Q9Y336 whole entry): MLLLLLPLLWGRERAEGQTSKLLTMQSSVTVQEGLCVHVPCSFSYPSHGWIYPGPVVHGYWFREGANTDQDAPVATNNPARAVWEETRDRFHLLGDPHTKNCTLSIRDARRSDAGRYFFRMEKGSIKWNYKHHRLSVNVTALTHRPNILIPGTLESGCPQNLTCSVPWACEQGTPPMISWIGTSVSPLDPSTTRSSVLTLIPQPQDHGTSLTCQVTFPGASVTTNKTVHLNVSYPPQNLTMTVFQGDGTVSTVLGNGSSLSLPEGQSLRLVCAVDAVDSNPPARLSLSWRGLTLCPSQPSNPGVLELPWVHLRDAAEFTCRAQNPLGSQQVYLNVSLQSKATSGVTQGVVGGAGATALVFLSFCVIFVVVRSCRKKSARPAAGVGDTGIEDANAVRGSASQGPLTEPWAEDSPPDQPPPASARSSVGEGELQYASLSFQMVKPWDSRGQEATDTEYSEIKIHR
A further experiment concerns Trypanosoma cruzi. Put plainly: Trypanosoma cruzi phosphomannomutase and mannose-1-phosphate guanylyltransferase assay. The experiment is classed as functional. As to conditions: 10 µM.
The target in experiment [5] is T2, Arginase-2, mitochondrial (Homo sapiens) (UniProt P78540).
T2 sequence (whole entry): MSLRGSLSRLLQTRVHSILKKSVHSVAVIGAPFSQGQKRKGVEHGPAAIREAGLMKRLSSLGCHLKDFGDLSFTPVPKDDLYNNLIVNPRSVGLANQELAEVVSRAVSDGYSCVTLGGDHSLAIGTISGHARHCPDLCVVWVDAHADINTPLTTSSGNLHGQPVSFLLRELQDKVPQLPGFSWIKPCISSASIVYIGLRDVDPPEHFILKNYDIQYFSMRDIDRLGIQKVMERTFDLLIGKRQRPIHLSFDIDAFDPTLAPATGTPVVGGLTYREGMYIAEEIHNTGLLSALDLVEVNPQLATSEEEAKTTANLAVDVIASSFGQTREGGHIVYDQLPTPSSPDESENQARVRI
Put plainly: in vitro enzyme assay to detect the production of urea directly proportional to the activity of Arginase II. Note: in the data most compounds retested in dose-response had high values. As to conditions: 33.3 µM. The class given is functional.

Experiment [6] deals with T3, Proteasome subunit beta (Trypanosoma cruzi) (UniProt O96673).
T3 sequence (whole entry): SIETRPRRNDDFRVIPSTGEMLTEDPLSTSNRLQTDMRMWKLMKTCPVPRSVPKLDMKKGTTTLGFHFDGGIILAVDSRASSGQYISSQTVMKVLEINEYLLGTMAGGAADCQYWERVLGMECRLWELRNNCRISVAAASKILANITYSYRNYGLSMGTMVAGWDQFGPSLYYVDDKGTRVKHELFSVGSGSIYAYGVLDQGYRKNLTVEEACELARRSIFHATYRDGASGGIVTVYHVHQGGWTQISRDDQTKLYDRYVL
Briefly: Trypanosoma cruzi proteasome chymotrypsin-like activity (TcProtChymo) assay. Note: in the data most compounds retested in dose-response had high values. The experiment is classed as functional. As to conditions: 9.37 µM.

The species named for another experiment is Homo sapiens. Put plainly: To identify inhibition of the IFN signalling (Jak-Stat) pathway via expression of an eGFP reporter gene under the control of an IFN-stimulated response element (ISRE) containing MxA promoter. As to conditions: 30 µM. The class given is functional. On the technique in general: Reporter assays use an easily measured gene product as a stand-in for the process of interest.

The target of experiment [7] is T4, Tyrosyl-tRNA synthetase, putative (Trypanosoma cruzi (strain CL Brener)) (UniProt Q4DSP6).
T4 sequence (whole entry): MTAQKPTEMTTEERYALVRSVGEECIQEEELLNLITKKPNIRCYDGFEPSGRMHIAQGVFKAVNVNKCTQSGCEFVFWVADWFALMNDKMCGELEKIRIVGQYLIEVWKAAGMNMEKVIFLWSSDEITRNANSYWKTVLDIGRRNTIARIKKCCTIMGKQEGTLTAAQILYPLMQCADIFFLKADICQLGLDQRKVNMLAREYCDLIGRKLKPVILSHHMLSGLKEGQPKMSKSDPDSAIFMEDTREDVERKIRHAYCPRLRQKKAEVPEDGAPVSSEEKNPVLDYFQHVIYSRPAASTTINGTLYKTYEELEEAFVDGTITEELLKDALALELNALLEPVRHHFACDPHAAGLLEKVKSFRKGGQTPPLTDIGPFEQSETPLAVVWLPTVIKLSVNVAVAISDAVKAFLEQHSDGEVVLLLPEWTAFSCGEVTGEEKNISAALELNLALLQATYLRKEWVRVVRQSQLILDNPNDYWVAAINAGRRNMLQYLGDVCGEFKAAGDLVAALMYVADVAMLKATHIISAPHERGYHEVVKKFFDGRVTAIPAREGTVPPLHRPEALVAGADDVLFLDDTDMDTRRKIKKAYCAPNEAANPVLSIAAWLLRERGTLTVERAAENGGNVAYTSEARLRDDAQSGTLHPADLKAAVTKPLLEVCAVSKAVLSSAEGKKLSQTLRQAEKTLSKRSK
Briefly: Trypanosoma cruzi tyrosyl tRNA synthetase (TcYRS) _High Tyrosine SOP. Note: in the data most compounds retested in dose-response had high values. The experiment is classed as functional. As to conditions: 30 µM.

Experiment [8] addresses T4, Tyrosyl-tRNA synthetase, putative (Trypanosoma cruzi (strain CL Brener)). Briefly: Trypanosoma cruzi tyrosyl tRNA synthetase (TcYRS) SOP. The class given is functional. As to conditions: 30 µM.
Experiment [9] concerns the target Chromo domain-containing protein 1 (Saccharomyces cerevisiae (strain ATCC 204508 / S288c) (Baker's yeast)) (UniProt P32657). Put plainly: ScCHD-1 Enzyme Inhibition Assay. Note: in the data most compounds retested in dose-response had high values. The experiment is classed as functional. As to conditions: 30 µM.

For some assays here: Entries with a potency or affinity are not part of this list.

Chromo domain-containing protein 1 (Saccharomyces cerevisiae (strain ATCC 204508 / S288c) (Baker's yeast)), sequence (P32657 whole entry, the tested form may be a part): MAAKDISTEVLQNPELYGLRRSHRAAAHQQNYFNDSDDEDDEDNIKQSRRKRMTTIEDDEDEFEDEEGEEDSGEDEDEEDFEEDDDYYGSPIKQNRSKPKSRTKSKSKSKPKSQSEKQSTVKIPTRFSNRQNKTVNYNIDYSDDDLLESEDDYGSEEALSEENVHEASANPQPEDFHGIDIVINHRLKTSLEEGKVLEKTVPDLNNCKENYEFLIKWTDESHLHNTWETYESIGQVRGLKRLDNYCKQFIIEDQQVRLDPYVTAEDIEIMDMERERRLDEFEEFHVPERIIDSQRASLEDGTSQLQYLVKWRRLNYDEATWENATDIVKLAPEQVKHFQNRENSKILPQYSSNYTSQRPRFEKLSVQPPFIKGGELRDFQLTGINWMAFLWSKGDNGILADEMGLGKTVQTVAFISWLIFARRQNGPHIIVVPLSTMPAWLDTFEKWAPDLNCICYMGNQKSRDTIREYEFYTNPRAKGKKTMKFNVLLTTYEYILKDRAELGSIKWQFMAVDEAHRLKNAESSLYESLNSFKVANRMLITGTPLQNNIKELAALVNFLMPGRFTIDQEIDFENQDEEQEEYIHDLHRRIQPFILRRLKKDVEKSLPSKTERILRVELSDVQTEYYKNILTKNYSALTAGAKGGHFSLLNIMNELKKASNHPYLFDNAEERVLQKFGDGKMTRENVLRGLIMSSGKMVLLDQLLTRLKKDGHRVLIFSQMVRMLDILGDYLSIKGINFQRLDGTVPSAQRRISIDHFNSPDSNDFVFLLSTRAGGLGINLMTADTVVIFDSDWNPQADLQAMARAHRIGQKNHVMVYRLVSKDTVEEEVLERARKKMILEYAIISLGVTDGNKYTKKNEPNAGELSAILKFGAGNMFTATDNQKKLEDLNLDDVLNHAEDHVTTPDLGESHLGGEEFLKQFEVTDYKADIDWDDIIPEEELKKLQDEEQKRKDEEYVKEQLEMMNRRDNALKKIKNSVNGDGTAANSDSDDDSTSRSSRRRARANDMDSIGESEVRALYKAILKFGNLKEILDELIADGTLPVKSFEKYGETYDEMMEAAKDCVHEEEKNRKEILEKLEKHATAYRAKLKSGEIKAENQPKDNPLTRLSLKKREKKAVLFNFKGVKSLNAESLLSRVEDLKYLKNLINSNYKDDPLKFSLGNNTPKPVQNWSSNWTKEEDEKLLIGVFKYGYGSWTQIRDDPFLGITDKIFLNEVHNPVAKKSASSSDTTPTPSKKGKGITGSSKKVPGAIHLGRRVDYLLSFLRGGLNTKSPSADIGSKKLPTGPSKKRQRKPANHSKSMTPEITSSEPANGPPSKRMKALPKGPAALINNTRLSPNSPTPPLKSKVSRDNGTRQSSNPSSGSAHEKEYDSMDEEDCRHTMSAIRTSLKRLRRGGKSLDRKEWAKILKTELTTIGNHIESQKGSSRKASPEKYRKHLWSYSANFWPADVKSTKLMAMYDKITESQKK
Protein translocase subunit SecA (Escherichia coli (strain K12)), sequence (P10408 whole entry): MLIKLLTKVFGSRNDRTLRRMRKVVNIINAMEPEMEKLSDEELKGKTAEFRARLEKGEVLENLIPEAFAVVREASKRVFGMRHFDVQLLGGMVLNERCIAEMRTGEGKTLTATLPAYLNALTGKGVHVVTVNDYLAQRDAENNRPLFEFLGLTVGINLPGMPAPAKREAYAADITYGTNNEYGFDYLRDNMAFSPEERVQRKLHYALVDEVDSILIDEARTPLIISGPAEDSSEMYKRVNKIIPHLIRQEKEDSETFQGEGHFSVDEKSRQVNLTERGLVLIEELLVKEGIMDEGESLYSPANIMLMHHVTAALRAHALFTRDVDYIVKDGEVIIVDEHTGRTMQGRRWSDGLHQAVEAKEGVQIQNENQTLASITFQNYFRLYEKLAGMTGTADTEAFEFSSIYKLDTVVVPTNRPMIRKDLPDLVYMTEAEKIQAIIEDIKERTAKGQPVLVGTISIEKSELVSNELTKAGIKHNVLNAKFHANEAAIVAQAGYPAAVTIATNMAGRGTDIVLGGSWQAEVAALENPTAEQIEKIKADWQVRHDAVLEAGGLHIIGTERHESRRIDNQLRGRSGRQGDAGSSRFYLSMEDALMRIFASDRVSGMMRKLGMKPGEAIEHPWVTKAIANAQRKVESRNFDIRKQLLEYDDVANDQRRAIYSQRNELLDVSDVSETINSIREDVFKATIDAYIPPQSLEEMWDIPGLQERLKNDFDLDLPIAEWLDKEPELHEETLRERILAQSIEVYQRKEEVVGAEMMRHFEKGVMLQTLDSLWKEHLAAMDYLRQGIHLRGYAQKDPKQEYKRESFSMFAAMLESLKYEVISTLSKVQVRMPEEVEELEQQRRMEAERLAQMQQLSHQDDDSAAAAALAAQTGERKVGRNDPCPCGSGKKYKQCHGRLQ

On to `COCc1cccc(CNCc2c(C)nn(C)c2N(C)C)c1`, for which the Percent Effect in experiment [1] was -6.8%; in [2], 18.9%; in experiment [3], -21.5%; in [4] it was 9.53%; in the experiment with Trypanosoma cruzi it was 7.64%; in experiment [5] it was -4.01%. Also, the Percent Effect in [6] was 12.4%; in the experiment listed under Homo sapiens, 4.56%; in experiment [7] it was 7.39%; in [8] it was 23.5%; in experiment [9] it was -13.6%.

Turning to `CC(C(=O)N1CCN(c2cnccn2)CC1)n1cncn1` (stereo not given), the Percent Effect is -0.0716% in experiment [1]; 1.27% in experiment [2]; 4.88% in [3]; 1.64% in experiment [4]; -4% in the experiment on Trypanosoma cruzi; 7.53% in experiment [5]. Moreover, the Percent Effect in [6] is 8.23%; in the experiment listed under Homo sapiens, 11.1%; in [7], 3.12%; in experiment [8], 10.1%; in [9], -8.39%.

For `Clc1ccccc1CN1CCc2nc(C3CCCCN3)ncc2C1` (stereo not given), the Percent Effect in experiment [1] was -3.32%; in experiment [2], -8%; in experiment [3] it was 4.19%; in experiment [4], 5.09%; with Trypanosoma cruzi it was 8.46%; in experiment [5], -1.17%. For the same compound, the Percent Effect is 5.55% in experiment [6]; -13.2% in the experiment filed under Homo sapiens; 5.32% in [7]; 3.85% in experiment [8]; -2.09% in experiment [9].

Consider `O=C(Cc1ccc2c(c1)CCC2)NCCNc1ncccn1`, for which the Percent Effect in [1] was -2.76%; in experiment [2] it was 21.1%; in [3] it was 0.848%; in experiment [4] it was 1.21%; with Trypanosoma cruzi, 2.89%; in experiment [5] it was 3.96%. For the same compound, the Percent Effect in experiment [6] is 18.4%; in the experiment listed under Homo sapiens, -17.3%; in [7], 6.4%; in [8], 30.9%; in [9], -10.6%.

Turning to `COc1ccc(C(=O)NCCc2nnc3ccccn23)c(OC)c1`, the Percent Effect in experiment [1] is -6.68%; in experiment [2] it was 5.2%; in experiment [3] it was 5.94%; in experiment [4] it was -6.61%; in the experiment with Trypanosoma cruzi it was -7.93%; in experiment [5], -3.16%. The Percent Effect is 13.5% in [6]; 13% in the experiment filed under Homo sapiens; 0% in [7]; 2.35% in experiment [8]; -16.9% in experiment [9].

Regarding `CC(C)Oc1ncnc2c1CCN(C(=O)c1cccn1C)CC2`, the Percent Effect was -3.69% in experiment [1]; 13.3% in experiment [2]; 9.51% in [3]; -7.87% in experiment [4]; -4.53% in the experiment with Trypanosoma cruzi; -3.03% in [5]. In addition, the Percent Effect in [6] is 11.2%; in the experiment filed under Homo sapiens it was 9.21%; in [7], 2.13%; in experiment [8], 8.97%; in experiment [9] it was -0.243%.

Turning to `CCc1ccc(CN2C[C@@H]3OCCN(c4ccnc(N(C)C)n4)[C@@H]3C2)o1`, the Percent Effect in experiment [1] is -1.43%; in [2], 5.48%; in [3], -0.72%; in experiment [4], 13.7%; in the experiment on Trypanosoma cruzi, 1.98%; in experiment [5], -13.6%. The Percent Effect in experiment [6] is 7.28%; in the experiment filed under Homo sapiens, 82.1%; in [7], 5.21%; in experiment [8], -3.7%; in [9] it was -4.54%.

Turning to `CN(C(=O)c1cccc(C(=O)NS(C)(=O)=O)c1)c1ccccc1`, the Percent Effect in [1] is -5.66%; in experiment [2], 15.6%; in experiment [3], 1.54%; in [4], 14.7%; with Trypanosoma cruzi it was 6.98%; in [5], -24.8%. The Percent Effect is 16.5% in [6]; 4.53% in the experiment filed under Homo sapiens; 6.45% in experiment [7]; 13.6% in experiment [8]; -2.26% in experiment [9].

As for `Cc1ccc(N2CCCC(NCc3ccc(C)o3)C2)nn1` (stereo not given), the Percent Effect in experiment [1] is -0.735%; in [2], 6.33%; in [3], 1.51%; in experiment [4], -2.46%; with Trypanosoma cruzi it was 4%; in [5], -1.5%. Moreover, the Percent Effect was 28.8% in [6]; -8.15% in the experiment filed under Homo sapiens; 5.21% in experiment [7]; 10.1% in experiment [8]; -15.2% in experiment [9].

Take `CN(C)CC1CN(C(=O)NCc2ccccc2)Cc2nccn2C1` (stereo not given): the Percent Effect is -2.59% in [1]; 13.7% in experiment [2]; -1.1% in experiment [3]; 4.01% in [4]; -1.59% in the experiment on Trypanosoma cruzi; -3.19% in experiment [5]. For the same compound, the Percent Effect in experiment [6] was determined as 5.39%; in the experiment filed under Homo sapiens, 3.73%; in experiment [7], 3.12%; in experiment [8], 6.17%; in experiment [9], 1.81%.
